USP1-UAF1 inh: USP1/UAF1 (human) deubiquitinase inhibition | recombinant USP1/UAF1, Ub-Rhodamine cleavage fluorescence | Potency, µM (top dose mostly 57.1 µM), inactives show at the top dose activity change, negative = inhibition, hits mostly inhibitors | AID 743255 | actives 0.23% (n = 390,000) | O94782; also: % is scaled to controls: 0 for no effect and ±100 for the full control effect; nearly all actives have a fitted effect of over 60% in size
Target sequence (O94782 whole entry, looked up): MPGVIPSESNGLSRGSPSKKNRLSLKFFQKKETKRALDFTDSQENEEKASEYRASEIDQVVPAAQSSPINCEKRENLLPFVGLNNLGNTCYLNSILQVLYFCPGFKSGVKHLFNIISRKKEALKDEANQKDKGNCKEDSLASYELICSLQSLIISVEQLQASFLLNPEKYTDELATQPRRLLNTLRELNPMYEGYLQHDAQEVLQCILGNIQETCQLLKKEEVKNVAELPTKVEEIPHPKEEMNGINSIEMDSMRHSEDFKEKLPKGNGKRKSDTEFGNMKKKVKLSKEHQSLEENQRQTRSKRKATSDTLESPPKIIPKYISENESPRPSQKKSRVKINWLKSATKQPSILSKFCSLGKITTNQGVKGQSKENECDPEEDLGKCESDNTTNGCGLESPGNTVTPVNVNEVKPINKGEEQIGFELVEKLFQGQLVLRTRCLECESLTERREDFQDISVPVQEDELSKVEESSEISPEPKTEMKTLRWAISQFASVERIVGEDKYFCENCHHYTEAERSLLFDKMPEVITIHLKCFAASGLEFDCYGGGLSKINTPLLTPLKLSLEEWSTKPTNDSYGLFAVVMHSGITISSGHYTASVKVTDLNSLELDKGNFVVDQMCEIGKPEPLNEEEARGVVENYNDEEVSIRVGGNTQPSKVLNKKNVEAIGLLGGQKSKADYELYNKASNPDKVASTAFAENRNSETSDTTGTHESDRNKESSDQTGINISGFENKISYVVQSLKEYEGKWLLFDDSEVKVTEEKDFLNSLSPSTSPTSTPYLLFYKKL
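Step one: compound is pinned into 1nM USP1/UAF1 in HEPES pH 7.8 buffer with TCEP. Step two: 15 min room-temperature incubation. Step three: Ub-Rho (150nM final) starts cleavage, tracked by fluorescence over six one-minute reads.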
EPAC1 antagonist: EPAC1 (human) antagonism; O95398; EPAC1 GEF assay, Rap1b-BODIPY-GDP exchange fluorescence; Potency, µM (highest dose often 115 µM), without a hit: at the top dose activity change, negative = inhibition, actives largely listed as inhibitors; actives 0.14% (n = 360,000);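 also: plate controls were vehicle for no effect and positive control for full effect; nearly all actives have a fitted effect of over 50% in size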
EPAC1 agonist: activates human EPAC1 exchange factor; EPAC1 agonist qHTS, biochemical assay; response scale: 100% = response to 6.5 mM cAMP; Potency, µM (doses to about 154 µM), for inactives: top-dose activation, most hits filed as activators; actives 0.073% (n = 360,000); also: nearly all actives have a fitted effect of over 60% in size
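Nucleotide exchange assay: 100 nM EPAC1 with 250 nM Rap1B loaded with BODIPY-GDP and 50 uM GDP, room temperature. Fluorescence (480/540 nm) read every 5 min for 30 min; signal change normalized to 6.5 mM cAMP as full agonist.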
EPAC2 antag: antagonists of human EPAC2. AID 720708. EPAC2 GEF exchange of Rap1B-BODIPY-GDP, fluorescence. actives 0.18% (n = 360,000). Potency, µM (top dose mostly 114 µM), without a hit: at the highest dose activity, negative = inhibition, actives largely listed as inhibitors. Q8WZA2; also: % is scaled to controls: 0 for no effect and ±100 for the full control effect; nearly all actives have a fitted effect of over 45% in size
EPAC2 ag: activates human EPAC2 exchange factor. Q8WZA2. EPAC2 activation, biochemical qHTS; response scale: 100% = 6.5 mM cAMP response. Potency, µM (highest dose often 154 µM), without a hit: top-dose activation, most hits filed as activators. actives 0.079% (n = 360,000). AID 720711; also: nearly all actives have a fitted effect of over 50% in size
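Fluorescence exchange assay: 100 nM EPAC2 with 250 nM RAP1B-BODIPY-GDP and 50 uM GDP; compounds tested as a concentration-titration series (qHTS). Loss of Rap1-bound BODIPY-GDP fluorescence read at 480/540 nm; data normalized to 6.5 mM cAMP.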
* = called active by the depositor; i = inactive; ? = inconclusive; · = no result given; + = active, no number; [ ] = dose if it differs, or a comment. The list is not random: actives were taken first. Their share in the collection is about 0.45%. Calls follow the shape of the dose curve; as a rule, active = well fitted curve in the direction sought with a large enough effect; inconclusive = small, poorly fitted or top-dose-only effect, or another doubt; inactive = no such curve, though single readings can be large; an effect the other way counts as inactive or inconclusive. Potency is read from the fitted curve at half-maximal effect.

SMILES	USP1-UAF1 inh	EPAC1 antagonist	EPAC1 agonist	EPAC2 antag	EPAC2 ag
C=CC(C)N1C(=O)S/C(=C\c2ccc(N3CCOCC3)cc2C)C1=O (configuration not stated)	-13.7%	35.5µM*	-38.4%	-1.1%	1.3%
COc1ccc(NC(=O)CCS(=O)(=O)c2nc(-c3cccs3)cc(C(F)(F)F)n2)cc1	-5.3%	·	·	·	·
CC1OC(Nc2cccc3ccccc23)C(O)C(O)C1O (configuration not stated)	22.4µM*	-0.3%	5.7%	15.6%	7.3%
Cc1ccc2occ(CC(=O)N(Cc3ccc(Cl)cc3)C3CCS(=O)(=O)C3)c2c1 (configuration not stated)	-11.3%	·	·	·	·
NC(=S)N/N=C/c1ccccc1O	-12.4%	8.2%	3.4%	4.7%	5.9%
O=C(CSc1nccn1Cc1ccccc1)Nc1ccc2c(c1)OCO2	-17.7%	·	·	·	·
S=C1Cc2ccccc2N1	28.2µM*	?	8.9%	-22.9%	10.6%
COC(=O)c1ccccc1-c1c2ccc(=N)cc-2oc2cc(N)ccc12	-101.2%	31.6µM*	-9.3%	?	0.0%
Oc1ccccc1C=NNC(=S)NN=Cc1ccccc1O	-9.8%	79.4µM*	8.7%	3.5%	11.6%
O=C(O)CC(SCC(=O)Nc1ccc(Cl)c(S(=O)(=O)N2CCOCC2)c1)C(=O)O (configuration not stated)	-14.9%	-21.8%	-3.9%	-0.7%	-4.8%
COc1ccc2nc(N3CCCC3)c(C#N)cc2c1	28.2µM*	32.0%	?	32.4%	?
Cc1ccc(CC(=O)Nc2ccc3c(c2)N(C)C(=O)c2ccccc2S3)cc1	-10.6%	·	·	·	·
Cc1ccccc1NC(=O)Cn1c(=O)n(Cc2ccco2)c(=O)c2cccnc21	-13.0%	·	·	·	·
Cc1nn(CCc2nn[nH]n2)c2nc(-c3ccc(C4CCCCC4)cc3)cc(C(F)(F)F)c12	?	79.4µM*	-14.6%	?	-23.3%
Cc1ccc(C)c(NC(=O)CCc2c(C)nn(-c3ccc(N4CCCC4)nn3)c2C)c1	-17.9%	·	·	·	·
CCOC(=O)/C=C(\C)Sc1cc(=O)oc2ccccc12	-14.3%	0.0%	0.0%	1.5%	0.0%
N#C/C(=C/C1=C(N2CCOCC2)C(=C/c2cccc([N+](=O)[O-])c2)/CC1)C(=O)Nc1ccccc1F	-8.7%	0.6%	-1.9%	79.4µM*	-6.6%
CCn1nc([N+](=O)[O-])c(C(C#N)c2nc3cc(C(F)(F)F)ccc3s2)c(Cl)c1=O (configuration not stated)	?	?	-11.1%	-29.4%	-12.9%
CC(=O)Nc1ccc(NC2=CC(=O)c3ccccc3C2=O)cc1	-9.4%	-0.5%	14.1%	-5.4%	1.2%
CCCCNC(=O)C1CCC(CNS(=O)(=O)c2ccc(Cl)cc2)CC1 (configuration not stated)	-15.3%	·	·	·	·
c1ccc(-c2cnn3c(-c4ccccc4)c(-c4ccccc4)nc3n2)cc1	1.41µM*	64.6%	12.6µM*	i	89.1µM*
COc1ccc2nc3ccccc3nc2c1NC(=O)c1ccc(Cl)cc1Cl	253.8%	20.9%	?	193.5%	100µM*
O=c1c(/C=C(\O)c2ccc(F)cc2)nc2ccccc2n1-c1ccccc1	20.5%	13.3%	23.4%	100.3%	100µM*
COc1ccc(C(=O)Nc2nc(-c3ccc([N+](=O)[O-])cc3)c(-c3ccc(OC)cc3)s2)cc1	?	457.3%	112µM*	136.1%	100µM*
CN1C(=O)c2cccc3c(Cl)ccc(c23)C1=O	9.0%	6.2%	-1.5%	1.0%	7.9%
SMILES	USP1-UAF1 inh	EPAC1 antagonist	EPAC1 agonist	EPAC2 antag	EPAC2 ag
O=C(N/N=C/c1c(O)n(Cc2ccccc2)c(=O)c2ccccc12)c1cccnc1	25.1µM*	?	1.0%	-15.2%	23.2%
Cn1c(=O)c(/C=C/c2ccc(F)cc2)nc2ccccc21	-15.6%	-2.8%	-16.1%	8.4%	2.0%
Oc1ccccc1-c1nc(/C=C/c2ccccc2Cl)nn1-c1ccccc1	-18.9%	·	·	·	·
Cc1cccc(-n2c(C)cc(C(=O)C(=O)Nc3ccccc3F)c2C)c1C	-2.3%	·	·	·	·
COc1cc2c(cc1OC)C(COc1ccc3c(C)cc(=O)oc3c1)N(C(=O)c1ccccc1F)CC2 (configuration not stated)	-7.4%	·	·	·	·
CCOc1ccc(NC(=O)CN2CCSc3ccc(S(=O)(=O)N4CCCC4)cc32)cc1	-25.4%	·	·	·	·
C[C@@]12C(=O)Nc3cc(F)ccc3C(=O)N1[C@H]1c3cc(Br)ccc3OC[C@@H]1[C@@H]2c1ccccc1	-14.9%	5.7%	-8.5%	149.9%	79.4µM*
COc1ccc(NC(=O)CN2C(=O)C3(SCC(=O)N3c3cccc(OC)c3)c3ccccc32)cc1 (configuration not stated)	-26.3%	·	·	·	·
COc1ccc(/C=N/Nc2ccc(C(=O)O)cc2)cc1Br	-32.9%	4.9%	4.1%	56.2µM*	-0.7%
COc1ccc(/C=C2/SC(=S)N(c3ccc(S(=O)(=O)Nc4nccs4)cc3)C2=O)cc1	?	70.8µM*	7.1%	0.4%	-6.7%
Oc1c(Br)cc(/C=N/Nc2ccc(Cl)nn2)cc1Br	-25.7%	25.1µM*	-4.4%	-7.1%	-1.5%
COc1cc2nc(N3CCNCC3)nc(N)c2cc1OC	-25.4%	?	8.7%	31.6µM*	22.7%
NC(=O)CSc1nc2c(sc3ccccc32)c(=O)n1CCCC(=O)NCC1CCCO1 (configuration not stated)	?	123.3%	+	91.7%	-3.9%
COc1ccc(Cn2c(O)c(/C=N/NC(=O)c3cccnc3)c3ccccc3c2=O)cc1	31.6µM*	-27.1%	13.3%	-7.9%	11.3%
O=C(c1cccc(-n2cccc2)c1)N1CCN(S(=O)(=O)c2ccccc2)CC1	-6.9%	79.4µM*	12.5%	-4.9%	6.9%
Cc1cc(=O)[nH]c2nnc(SCc3ccc(Cl)cc3Cl)n12	-18.4%	·	·	·	·
C#CCOCCOCCOCCNc1nc(N2CCN(C(=O)CCCCCCCCCCNC(=O)[C@H](CCCCN)n3cc(C)nn3)CC2)nc(N2CCN(C(=O)CCCCCCCCCCNC(=O)[C@H](CCCN=C(N)N)n3cc(C[C@@H](C)CC)nn3)CC2)n1	?	50.1µM*	5.2%	-20.9%	18.8%

Assay outcomes as filed in PubChem BioAssay.
